An excerpt weighted towards active compounds, which were near 1.5% of everything screened.
NPR1 activator: GC-A stimulated cGMP production enhancers – HEK293 GC-A cells, cGMP TR-FRET, EC30 ANP, primary screen; 0% at EC30 ANP, 100% saturating ANP; activation, % at 10 µM; 370,000 compounds, 0.14% hits; AID 1671463, 2021; in the data active = activation above about 40%
Neddyl block: inhibitors of cullin neddylation, primary screen, biochemical, TR-FRET, uHTS, NAE and Ubc12. NEDD8-conjugating enzyme Ubc12 (Homo sapiens) + NEDD8-activating enzyme E1 regulatory …. 360,000 compounds, 0.58% hits. inhibition, % at 25 µM; in the data active = inhibition above about 36%
NadD block: inhibitors of S. aureus NadD, primary screen, biochemical, colorimetric, uHTS | Nicotinate-nucleotide adenylyltransferase NadD (Staphylococcus aureus N315) | purified NadD enzyme, colorimetric absorbance read-out | inhibition, % at 20 µM | 360,000 compounds, 0.78% hits; in the data active = inhibition above about 26%
NPR2 activator: human GC-B receptor activators, primary screen, HEK293 GC-B cells, cGMP TR-FRET, EC30 CNP. 0% at EC30 CNP, 100% saturating CNP. activation, % at 10 µM. 370,000 compounds, 0.11% hits. AID 1920062, 2024;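 active = activation at 10 µM reaching about 35% in either raw or pattern-adjusted values, limit read from the data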
Neddyl inh conf: blockade of NEDD8 conjugation to cullin – biochemical, TR-FRET, single concentration, confirmation | shares compounds with Neddyl block | TR-FRET cullin neddylation biochemical assay | calls only at 25 µM | 1,800 compounds, 13% hits | AID 652217, 2013; in the data active = inhibition above about 40%;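 note: neddylation substrate is the cullin 1 ring ligase complex with SKP2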
Starred values were filed as active, the others as inactive; i = inactive; / = no result given; + = active, no number; ! = not active in a repeat.

SMILES | NPR1 activator | Neddyl block | NadD block | NPR2 activator | Neddyl inh conf
CCOC(=O)C1=C(C)N=c2s/c(=C\c3ccc(OCC(=O)O)cc3)c(=O)n2C1c1ccccc1OC (configuration not stated) | -6 | -22 | 9 | -5 | /
CCCCCCCCN1C(=O)[C@@H](CC(=O)NCc2cccc(C(F)(F)F)c2)C[C@@]2(C(=O)OC)C1=C[C@H](COCc1ccccc1)O[C@@H]2C | -1 | / | / | 2 | /
COc1ccc(Nc2nc(-c3ccncc3)nc3ccccc23)cc1 | -26 | 43* | 0 | 0 | i
CCC(=O)Nc1ccc2c(c1)C(=O)N(C)[C@@H]1CC[C@@H](CC(=O)NCc3ccc(OC)cc3)O[C@H]1CO2 | 3 | / | / | 4 | /
CCN(CC)C(=O)CC[C@H]1CC[C@]2(CCCN(Cc3nccn3C)C2)O1 | 2 | / | / | -6 | /
Cc1cc(C)c2c(N)c(C(=O)c3ccccc3)sc2n1 | -4 | 45* | 2 | -6 | +
Cc1ccc(C(=O)N/C(=C/c2ccc(Cl)cc2)C(=O)Nc2cccc(C(=O)O)c2)cc1 | 4 | -2 | 1 | -2 | /
O=C(CN1c2cccc3cccc(c23)S1(=O)=O)Nc1ccccc1F | -6 | 36 | 2 | -1 | /
CC[C@@]1(O)C(=O)OCc2c1cc1n(c2=O)Cc2cc3c(N)cccc3nc2-1 | -6 | -18 | 1 | -2 | /
CCC(=O)Nc1cc(-c2nn(C)c(=O)c3ccccc23)ccc1N1CCCCC1 | 5 | 38* | 4 | 2 | i
C[C@@H]1CN([C@@H](C)CO)C(=O)c2cc(/C=C/c3ccccc3)cnc2O[C@@H]1CN(C)S(=O)(=O)c1ccc(F)cc1 | 3 | 41* | 4 | -1 | i
CCOc1ccc(-c2c(C(=O)N/N=C/c3c[nH]c4ccccc34)nnn2-c2nonc2N)cc1 | 13 | 42* | 23 | -1 | i
CCOc1ccc(N(CC(=O)Nc2c(C)n(C)n(-c3ccccc3)c2=O)S(=O)(=O)c2cccs2)cc1 | 5 | / | / | -2 | /
CCS(=O)(=O)c1ccc(N=Nc2ccc(O)c3ncccc23)c(OC)c1 | -1 | -75 | 17 | -1 | /
OCCCN=C1CCCc2c1[nH]c1ccc(Cl)cc21 | 8 | 40* | -8 | 1 | i
COc1ccccc1C(=O)NC(=O)CSc1nnc2ccccn12 | 0 | 44* | 0 | 2 | i
CN(C)C(=O)c1ccc(NC(=O)c2cc(-c3ccco3)nc3ccccc23)cc1 | 1 | 53* | 13 | -2 | /
Cc1ccc(-c2nn(-c3ccccc3)cc2C2CC(c3cccs3)=NN2C(=O)CCC(=O)O)cc1 (configuration not stated) | 1 | 41* | -3 | -2 | i
CCOC(=O)c1sc2nc3c(SCCC(=O)O)cc(C(=O)c4cc(OC)ccc4O)cn3c(=O)c2c1C | -3 | 14 | 43* | 15 | /
COc1ccc(C(F)(F)F)cc1NC(=O)C(OC(=O)CNC(=O)c1ccccc1)c1ccccc1 (configuration not stated) | -10 | / | / | -12 | /
N=c1n(Cc2ccccc2)c2ccccc2n1CC(O)c1ccco1 (configuration not stated) | -13 | 39* | 0 | -11 | i
Cc1ccc(C(C(=O)NCC2CCCO2)N(C(=O)c2snc(C(N)=O)c2N)c2ccc(F)cc2)o1 (configuration not stated) | -13 | 53* | 2 | -5 | +
Cc1ccc(NC(=S)NNC(=O)CSc2nnc(SCc3cccc4ccccc34)s2)cc1 | 0 | / | / | -1 | /
O=C(Nc1ccc(F)cc1)OCc1cn(Cc2ccccc2C(F)(F)F)nn1 | -1 | / | / | 8 | /
Cc1c(Cc2ccccc2)c(=O)oc2c(C)c(OCc3nn[nH]n3)ccc12 | 1 | 41* | 8 | 4 | i
CC(C)OC(=O)CC(=O)CSc1nc(-c2ccc(F)cc2)cc(-c2ccccc2)c1C#N | 4 | -177 | -1 | 3 | /
COc1ccc(CN[C@@H]2CC[C@@]34CCCN3C(=O)CCC[C@H]4C2)cc1OC | 0 | / | / | -1 | /

Screening data: PubChem BioAssay, Sanford-Burnham Center for Chemical Genomics
